Molecules are shown by their SMILES. The campaign covered roughly 66,000 compounds. About 720 (1.1%) were called active. Cut-off read from the data, not from the text of the source: active = normalised signal below about 0.5; inactive = the rest, inconclusive results apart. The sample as a whole holds a higher share of actives than the screen did.

This experiment deals with Chromobox protein homolog 7 (Homo sapiens) (UniProt O95931). Put plainly: CBX7 chromodomain binding inhibitors, primary screen, biochemical, AlphaScreen (AID 1224903). Conditions: AlphaScreen His6-CBX7 / biotin-H3K27me3 peptide binding, stronger effect = lower value; z-score: measured here: z-score of CBX7 signal.
Chain of Chromobox protein homolog 7 (Homo sapiens) (O95931 whole entry, looked up): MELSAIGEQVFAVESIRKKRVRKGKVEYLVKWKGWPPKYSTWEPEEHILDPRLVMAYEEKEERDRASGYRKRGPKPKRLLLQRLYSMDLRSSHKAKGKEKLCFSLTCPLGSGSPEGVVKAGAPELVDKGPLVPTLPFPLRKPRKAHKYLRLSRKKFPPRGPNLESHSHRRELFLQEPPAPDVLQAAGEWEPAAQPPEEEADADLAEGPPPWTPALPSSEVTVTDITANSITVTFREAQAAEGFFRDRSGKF
With `O=C(COc1ccc(Cl)cc1)NCc1nnc(SCC(=O)NCC2CCCO2)o1` (stereo not drawn), the normalised signal (fraction of DMSO) was 1.04 (inactive) and the z-score was 1.76.
On the same counts, the results for `CCN(CC)S(=O)(=O)c1ccc(C(=O)Nc2nnc(-c3cc(OC)cc(OC)c3)o2)cc1` are 0.885 (inactive) and -1.93.
On the same counts, the results for `CCN1CCCC1CNC(=O)c1ccc2c(c1)N(Cc1ccccc1)CCS2` (stereo not drawn) are 0.92 (inactive) and -0.106.
With `CCCCN(C)S(=O)(=O)c1ccc(C(=O)Nc2nnc(C)o2)cc1`, the normalised signal (fraction of DMSO) is 0.00344 (active) and the z-score is -1.32.
Take `COCCN1Cc2cccc(C(=O)NC3CCCC3)c2C1=O`: the normalised signal (fraction of DMSO) was 1.06 (inactive) and the z-score is 0.062.
The corresponding values for `COc1cccc(-n2ccnc2SCC(=O)Nc2ccc(OC(F)(F)F)cc2)c1` are 0.995 (inactive) and -0.0932.
Regarding `CCOc1ccc(-c2nnc(Nc3ccc(C(N)=O)cc3)c3ccccc23)cc1`, the normalised signal (fraction of DMSO) is 0.436 (active) and the z-score is -2.64.
Regarding `O=C(NC1CC1)c1ccc2c(c1)NC(=O)c1ccccc1N2`, the normalised signal (fraction of DMSO) is 0.861 (inactive) and the z-score turned out to be -2.13.
For `CCOC(=O)c1cnc2c(C)cc(C)cc2c1Nc1ccccc1CC`, the normalised signal (fraction of DMSO) was 1.15 (inactive) and the z-score is 1.45.
On the same counts, the results for `O=S1(=O)N=C(N2CCCCC2)c2ccccc21` are 1.07 (inactive) and 2.
The corresponding values for `Cc1cc(C)nc(N=C(N)N2CCC(Cc3ccccc3)CC2)n1` are 0.97 (inactive) and -0.61.
On the same counts, the results for `CC1CCCCN1S(=O)(=O)c1ccc(C(=O)Nc2nnc(-c3cccs3)o2)cc1` (stereo not drawn) are 0.92 (inactive) and -1.8.
Take `COc1ccc(OC)c(-c2nnc(SCC(=O)Nc3cc(C)on3)o2)c1`: the normalised signal (fraction of DMSO) is 0.264 (active) and the z-score was -15.1.
As to `CCN(CCNC(=O)Cn1nc(-c2ccc(Cl)cc2)ccc1=O)c1ccccc1`, the normalised signal (fraction of DMSO) was 0.859 (inactive) and the z-score was -7.3.
On the same counts, the results for `CN(CC(=O)NCCc1ccccc1)S(=O)(=O)c1cnc[nH]1` are 1.26 (inactive) and 2.17.
For the compound `COc1cccc(C2=NOC(C(=O)NCCc3ccccc3)C2)c1` (stereo not drawn), the normalised signal (fraction of DMSO) is 1.14 (inactive) and the z-score came to 1.85.
As to `CCN1CCN(CCCNC(=O)c2ccc3c(c2)N(Cc2ccc(F)cc2)CCS3)CC1`, the normalised signal (fraction of DMSO) was 0.904 (inactive) and the z-score stood at -4.6.
On to `COc1ccc(CCNC(=O)c2cn(-c3ccc(Cl)cc3)c(=O)c3ccccc23)cc1OC`, for which the normalised signal (fraction of DMSO) was 1.03 (inactive) and the z-score worked out at 0.92.
Regarding `Cn1cc(CC(=O)N2CCN(c3ccccn3)CC2)c2ccccc21`, the normalised signal (fraction of DMSO) is 0.973 (inactive) and the z-score is -0.31.
Take `COc1ccc(C2CC(=O)N(CC(=O)Nc3ccc(C)c(Cl)c3)c3ccccc3S2)cc1` (stereo not drawn): the normalised signal (fraction of DMSO) is 0.931 (inactive) and the z-score worked out at -1.15.
With `CCOC(=O)c1cnc2cc(Cl)c(OC)cc2c1Nc1ccc(C(F)(F)F)cc1`, the normalised signal (fraction of DMSO) was 0.983 (inactive) and the z-score is -0.244.
The corresponding values for `COc1ccccc1NC(=O)c1c(NCc2ccncc2)sc2c1CCCC2` are 0.583 (inactive) and -5.84.
`CN(C)S(=O)(=O)c1ccc(C(=O)Nc2nnc(C3CC3)o2)cc1`: the normalised signal (fraction of DMSO) is 0.379 (active) and the z-score is -14.
Consider `O=C(Nc1ccccc1C(F)(F)F)N1CCN(c2ccc3nnc(-c4ccccc4)n3n2)CC1`, for which the normalised signal (fraction of DMSO) was 0.759 (inactive) and the z-score was -3.38.

(Values after PubChem BioAssay AID1224903 (Bradner/Qi Labs at DFCI, 2016).)
